Measured values from PubChem BioAssay AID1851 (National Center for Advancing Translational Sciences (NCATS), 2009).
About 4,000 (25%) of roughly 16,000 compounds were called active. Another 26% or so got no clear call; they are omitted. Calls follow the shape of the dose curve; as a rule, active = well fitted curve in the direction sought with a large enough effect; inconclusive = small, poorly fitted or top-dose-only effect, or effect the other way; inactive = no such curve, though single readings can be large or run the other way. The list is a sample of the results.

molecular target: Cytochrome P450 2C9 (Homo sapiens) (UniProt P11712); experiment: Cytochrome panel assay with activity outcomes; settings: recombinant CYP, pro-luciferin dealkylation, luminescence, p450-cyp2c9; series mostly up to 57.1 µM
% is scaled to controls: 0 for no effect and ±100 for the full control effect.

Sequence of Cytochrome P450 2C9 (Homo sapiens) (P11712 whole entry, looked up): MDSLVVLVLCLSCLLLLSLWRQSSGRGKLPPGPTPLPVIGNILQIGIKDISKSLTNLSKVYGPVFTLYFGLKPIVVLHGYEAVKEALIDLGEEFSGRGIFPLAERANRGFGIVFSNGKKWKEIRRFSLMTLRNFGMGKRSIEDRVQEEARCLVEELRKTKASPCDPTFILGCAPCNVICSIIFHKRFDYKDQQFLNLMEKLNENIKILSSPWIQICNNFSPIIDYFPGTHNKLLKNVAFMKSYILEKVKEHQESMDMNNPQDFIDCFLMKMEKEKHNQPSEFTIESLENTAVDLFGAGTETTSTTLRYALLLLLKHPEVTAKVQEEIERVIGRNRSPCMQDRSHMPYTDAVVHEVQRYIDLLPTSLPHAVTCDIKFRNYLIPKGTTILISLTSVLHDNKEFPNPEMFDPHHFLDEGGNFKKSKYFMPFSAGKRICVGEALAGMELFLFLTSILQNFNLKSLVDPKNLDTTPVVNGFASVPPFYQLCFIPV

AC50, active:
CC(C)(C)c1nnc(NC(=O)c2cc(-c3ccccc3)nc3ccccc23)s1 7.08 µM, O=C1c2ccccc2N[C@H](c2cc(Cl)cc(Cl)c2O)N1CCc1ccccn1 3.16 µM, COc1ccc(C(=O)C(OC(=O)CNC(=O)c2ccco2)c2ccccc2)cc1 (centres undefined) 20 µM, COc1cccc(Cn2c(=O)c(-c3ccccc3)nc3cnc(N4CCNCC4)nc32)c1 12.6 µM, CN(C)c1ncc2ncc(=O)n(Cc3ccc(F)cc3)c2n1 10 µM, FC(F)(F)c1nc2nc(Cl)c(Cl)nc2n1CCCN1CCOCC1 2.51 µM, Cc1cc(Cc2cc(Cc3cc(C)cc(C(C)(C)C)c3O)c(C)cc2C)c(O)c(C(C)(C)C)c1 3.16 µM, Cn1c(=O)n(-c2ccc(Cl)cc2)c(=O)c2c3c(sc21)COC(C)(C)C3 10 µM, Cc1cccc(OC2(c3ccccc3)OC(=O)c3ccccc32)c1C (centres undefined) 3.16 µM, O=C(CSCc1ccccc1)Nc1ccc(S(=O)(=O)N2CCOCC2)cc1 10 µM, COC(=O)[C@@]1(Cc2ccc(F)cc2)[C@H]2c3cc(C(=O)N(C)C)n(CCCNc4ccc(C(F)(F)F)cc4Cl)c3C[C@H]2CN1C(=O)c1ccccc1 20 µM, CC(C)(Oc1ccc(Cl)cc1)C(=O)Nc1cccnc1 14.1 µM, COc1ccccc1CCn1c(=O)c(-c2ccccc2)nc2cncnc21 5.01 µM, COc1cccc(OC)c1/C(O)=C(\C#N)c1nc2ccccc2[nH]1 11.2 µM, CCNc1ncc2nc(CCc3ccccc3)c(=O)n(-c3ccccc3)c2n1 12.6 µM, COc1ccc(CN2C(=O)CN(C3CCCCCC3)C(=O)C2c2ccc(OC)c(OC)c2)cc1 (centres undefined) 11.2 µM, CCN(CC)S(=O)(=O)c1ccc(OC)c(NC(=O)CSc2ccccc2)c1 2.51 µM, C=CCNC(=O)/C(=C\C=C\c1ccccc1)NC(=O)c1ccc(OCCCC)cc1 12.6 µM, CCCCn1cnc2c(cnn2-c2ccc(F)cc2)c1=O 11.2 µM, COc1cccc(-c2cncnc2NCc2cccs2)c1 0.398 µM, COc1ccc(NC(=O)CSc2nc(-c3ccc(C)cc3)cc(C(F)(F)F)c2C#N)cc1 0.794 µM, COc1cc2nc3c(c([Si](C)(C)C(C)(C)C)c2cc1OC)Cn1c-3cccc1=O 15.8 µM, O=C(CSc1nnc(-c2ccncc2)n1Cc1ccccc1)Nc1nccs1 10 µM, O=C(c1cc(O)c(O)c([N+](=O)[O-])c1)c1ccccc1F 1.26 µM, O=C(c1n[nH]c(=O)c2ccccc12)N1CCN(C2c3ccccc3-c3ccccc32)CC1 2.82 µM, CCOc1ccc(N(C(C)C(=O)N/N=C(\C)c2cccc(NC(=O)c3ccccc3)c2)S(C)(=O)=O)cc1 (centres undefined) 3.98 µM, O=C(CSCc1ccccc1Cl)NN1C(=O)c2ccccc2C1=O 3.98 µM, Cc1ccc(S(=O)(=O)c2cc(C#N)c(=O)[nH]c2N)cc1 11.2 µM, O=C(Cn1cc(C(=O)c2ccco2)c2ccccc21)NCc1ccco1 14.1 µM, COc1cc(/C=C(/C#N)c2nc3ccccc3[nH]2)ccc1Oc1ncccc1[N+](=O)[O-] 2 µM, Cc1nn(C)c(C(=O)NNC(=S)Nc2ccc(Cl)cc2)c1[N+](=O)[O-] 6.31 µM

AC50, inactive:
O=C(O)C1CCCCC1C(=O)Nc1ccccc1Cl (centres undefined), CC1(C)NC(=O)N(c2ccc([N+](=O)[O-])c(C(F)(F)F)c2)C1=O, COc1ccc(-n2c(=O)c(-c3cccs3)nc3cncnc32)cc1, O=S(=O)(c1ccc(Cl)cc1)c1cnc(-c2cccnc2)nc1-c1ccccc1, Cc1cc(C)c2c(=O)[nH]c(SCC(=O)N(C)C)nc2n1, O=C(NCCNC[C@@H](O)COc1ccc(O)cc1)N1CCOCC1, C[C@H](NC[C@H](O)CP(=O)(O)CC1CCCCC1)c1ccc(Cl)c(Cl)c1, COc1ccc(NC(=O)N2CC3(CCN(C(=O)c4csnn4)CC3)C2)cc1, CC(=O)Nc1nnc(CCN2CCCCC2)s1, Cn1c(CN2CCCCC2)nc2cc(NC(=O)c3ccc(Cl)cc3)ccc21, O=P(Cc1cc[n+]([O-])cc1)(c1ccccc1)c1ccccc1, Cc1noc(C)c1C(=O)N1CCC2(CCN(C(=O)NC(C)C)CC2)CC1, COc1cccc(CNCCNC(=O)c2nonc2N)c1, CC(C)CN1CC[C@@]2(CCCN(C(=O)c3cc(C(F)(F)F)cc(C(F)(F)F)c3)C2)C1, CCCCOC(=O)Nc1ccccc1C(=O)OC, CCOc1ccc(N2C(=O)/C(=C/c3cccs3)N(CC(=O)OC)C2=S)cc1, O=C(Nc1cccc(F)c1)N1CCCC2(CCN(C(=O)c3cnccn3)CC2)C1, N#CCCn1c(=O)cnc2cnc(OCc3ccccc3)nc21, C[N+]1(C)CCC[C@@H](OC(=O)C(O)(c2ccccc2)c2ccccc2)C1, O=C1C2C3C=CC(C3)C2C(=O)N1/N=C/c1cn(Cc2ccc(F)cc2)c2ccccc12 (centres undefined), CCOc1ccc(N=C2NC(=O)C(CC(=O)O)S2)cc1 (centres undefined), COc1cc(N2CCOCC2)ncn1, O=C(NCCCN1CCOCC1)c1cc2c(s1)CSC2, CN(C)c1ncc2nc(-c3ccc(F)cc3)c(=O)n(C[C@H]3CCCO3)c2n1, O=C1C(Cc2ccccc2)NC(=S)N1c1ccccc1 (centres undefined), CC(=O)Nc1ccc(N2C(=O)CC(c3ccccc3)CC2=O)cc1, Cc1cccc(Oc2ncc(-c3ccc(Cl)cc3)cn2)c1C, Cc1nc2cnc(N3CCNCC3)nc2n(-c2ccccc2)c1=O, O=C(CSc1nc2ccccc2[nH]1)NCCN1CCCCC1, O=c1c(-c2cc(F)cc(F)c2)nc2cnc(N3CCOCC3)nc2n1C[C@H]1CCCO1, CN1CCN(CC(=O)N2c3ccccc3C(=O)Nc3cccnc32)CC1, CN(C)CCOC(=O)COc1ccc(Cl)cc1, O=C(Nc1cccc(F)c1)N1CCCC2(CCN(C(=O)c3cc(C(F)(F)F)cc(C(F)(F)F)c3)CC2)C1, Cc1ccc(CS(=O)(=O)CCC(=O)NCCN2CCCC2)cc1, COc1nc(OCCNC(C)=O)nc(N(C)C)n1, Cc1ccc(C(=O)NNC(=O)c2cc3cc4ccccc4nc3s2)cc1, O=C1CC[C@H](N2C(=O)c3ccccc3C2=O)C(=O)N1

activity, negative = inhibition, inactive:
Cc1cnc(CNc2ncnc3ccc(-c4ccc(N(C)C)cc4)cc23)cn1 -3.84% [at 2.29 µM], CO[C@H]1COC(=O)C/C=C\[C@@H](C)COC(=O)[C@@H](C)NC(=O)C/C=C\[C@@H]1C -12.1% [at 11.4 µM], CN1CCN(c2nc(-c3ccccc3C(F)(F)F)nc3ccccc23)CC1 1.94% [at 2.29 µM], CC(C)C(=O)C(C)(C)CCc1ccccn1 13.3% [at 11.4 µM], O=C1[C@@H]2[C@H]3[C@H](O)[C@H](O)C/C(=N/OC[C@@H](O)COCc4ccco4)[C@@H]3CC[C@H]2C(=O)N1c1ccc(F)cc1F -0.354% [at 11.4 µM], COc1ccccc1CNc1ncnc2ccc(-c3ccccc3CN(C)C)cc12 -2.92% [at 2.29 µM], CC(C)(C)NC[C@@H](O)c1ccc(O)c(CO)n1 6.16% [at 11.4 µM], COc1ccccc1CNc1ncncc1-c1ccc(C(=O)N(C)C)cc1 -24.3% [at 2.29 µM], COCCNc1ccnc(-c2ccccc2CN(C)C)n1 0.0079% [at 2.29 µM], C/C(CCN1CCCc2nc(C)c(C)cc21)=N\OC[C@@H](O)[C@@H]1O[C@@H]2OC(C)(C)O[C@@H]2[C@H]1O 2.31% [at 11.4 µM], O=C(CSc1ncnc2nc[nH]c12)c1ccccc1 -26.2% [at 11.4 µM], O=C(N/N=C1/C[C@@H](O)[C@@H](O)[C@@H]2[C@H]3C(=O)N(c4ccc(F)cc4F)C(=O)[C@@H]3CC[C@@H]12)OCc1ccccc1 -1.14% [at 11.4 µM], CC(C)[C@H](NC(=O)OC(C)(C)C)[C@@H](O)CC(=O)C(C)(C)C 9.81% [at 11.4 µM], COc1cccc(-c2nccc(-n3ccnc3)n2)c1 -24.4% [at 2.29 µM], CN(C)Cc1ccccc1-c1cncnc1NCc1cccnc1 11.6% [at 2.29 µM], NCCSS(=O)(=O)CCN -9.3% [at 11.4 µM], CN(C)S(=O)(=O)c1nc(Cl)c2[nH]cnc2n1 1.52% [at 11.4 µM], COc1ccc2c(OC)c3ccoc3nc2c1OC 19.1% [at 25.6 µM], c1cncc(CNc2ccnc(-c3ccc4c(c3)OCO4)n2)c1 -9.36% [at 2.29 µM], CC1(C)N=C(N)N=C(N)N1c1cccc(OCc2cccc([N+](=O)[O-])c2)c1 -1.87% [at 11.4 µM], COc1cccc(-c2cncnc2NCc2cccnc2)c1 -10.5% [at 2.29 µM]
